This assay deals with T1, USP38, Q8NB14.
T1 chain: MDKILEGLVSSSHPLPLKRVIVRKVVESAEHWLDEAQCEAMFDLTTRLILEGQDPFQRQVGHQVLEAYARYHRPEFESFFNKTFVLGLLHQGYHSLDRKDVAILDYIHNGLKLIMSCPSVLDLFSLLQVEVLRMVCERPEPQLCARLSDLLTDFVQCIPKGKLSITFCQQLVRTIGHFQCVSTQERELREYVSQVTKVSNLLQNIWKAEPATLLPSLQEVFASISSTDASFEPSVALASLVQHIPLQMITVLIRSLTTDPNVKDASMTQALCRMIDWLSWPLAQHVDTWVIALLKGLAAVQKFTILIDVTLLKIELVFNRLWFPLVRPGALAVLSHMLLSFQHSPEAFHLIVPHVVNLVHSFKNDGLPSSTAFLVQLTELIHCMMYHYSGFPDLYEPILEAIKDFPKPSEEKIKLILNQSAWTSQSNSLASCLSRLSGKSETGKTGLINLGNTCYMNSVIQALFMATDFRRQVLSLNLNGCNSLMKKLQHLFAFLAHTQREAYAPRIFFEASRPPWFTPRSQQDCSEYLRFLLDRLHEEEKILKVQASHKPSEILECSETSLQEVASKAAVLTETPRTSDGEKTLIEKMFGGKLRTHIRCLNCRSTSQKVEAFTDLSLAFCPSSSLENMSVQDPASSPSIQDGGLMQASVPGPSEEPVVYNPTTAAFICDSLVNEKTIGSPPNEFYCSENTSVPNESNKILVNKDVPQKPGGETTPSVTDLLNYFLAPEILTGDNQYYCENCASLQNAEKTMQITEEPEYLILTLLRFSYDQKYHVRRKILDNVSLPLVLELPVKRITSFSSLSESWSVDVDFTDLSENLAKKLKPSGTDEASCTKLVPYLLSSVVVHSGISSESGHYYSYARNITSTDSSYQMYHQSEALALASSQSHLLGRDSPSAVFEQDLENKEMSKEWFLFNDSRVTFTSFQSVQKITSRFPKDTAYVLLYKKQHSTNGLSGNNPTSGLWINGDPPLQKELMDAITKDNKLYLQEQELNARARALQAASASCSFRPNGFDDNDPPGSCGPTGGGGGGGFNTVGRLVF
Briefly: median log2 fold change of GCK-ALFA target abundance (FLAG IP / Myc IP barcode read proportion) (log2 ratio); each designed protein is fused to an ALFA-tag nanobody in HEK293 cells to bring the named protein to FLAG-tagged glucokinase (GCK); Myc marks an untargeted standard; higher = target protein stabilised (more abundant). The settings on record: target protein: 3xFLAG-MCP-GCK-ALFA reporter; HEK293 landing pad (RPLP). An outline of the steps: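 Sequencing of reverse-transcribed, amplified circular RNA barcodes from anti-FLAG and anti-Myc immunoprecipitates provided the readout for an ALFA-nanobody-fused binder library recombined into HEK293 landing-pad cells. Those cells were induced with 2 μg mL^−1 doxycycline, transfected with a plasmid expressing a FLAG-tagged target and a Myc-tagged standard, and lysed after 48 h. Target abundance is the per-binder median log2 ratio of FLAG to Myc barcode read proportions. Only barcodes at a proportion of ≥10^−7 in both replicates and binders with ≥3 barcodes per replicate were kept, with a 10^−6 pseudocount added before the two replicates were pooled.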

Here are results for 32 molecules from the supplement of paper PMC12632987.

B1: usp_38_diff_out_18_28_406 (protein)
chain: SSEEIEKKIEEAKEETDKLIDRYVEISTAAFLKYHEDPSSEELLKKVNELADALGKAAKAVNEMRENKDNEEKVEKYLEEYKKYSEEAEKLLEEIEKLIK
With B1, the “median log2 fold change” value was determined as 0.0217.

B2: usp_38_diff_out_18_28_411 (protein)
chain: KKEEIQEKIKKAEEKLDKLIDKYVEISTKAFLKYHENPESKELLEAVDKLADELGKAAQHVNLMRENKDDEEKVEKELKEFEEHSKKAEELLKKVEELIK
As to B2, the “median log2 fold change” value was -0.206.

B3: usp_38_diff_out_18_28_404 (protein)
chain: MMEEIQKKIEEAEKEADKLIDEYTKAATEAFLKYAEDPSATELVEAVNKAADALGEAAKAVNEMRRHKDDPEKVEKELKKFEEAKKKAEEALKEIKKLIA
Regarding B3, the “median log2 fold change” value is -0.178.

B4: usp_38_diff_out_18_28_393 (protein)
chain: SEERRKELEERLKALEAELDALITEATAVATERLEAHPDDEAVWELVDALFDALGAAAAALREARELLRAGGDLEEVEALLDQAEAALAEAKALLAELKA
On to B4, for which the “median log2 fold change” value was -0.136.

B5: usp_38_diff_out_18_28_398 (protein)
chain: SAAERAELEAELAALQKELDALITEATAAATAALTAHPDSAEVWALVDALFDHLGAAAAALREARRLLREGGPLEEVRAALAAAQAHLAEARALLAELKA
With B5, the “median log2 fold change” value worked out at 0.000517.

B6: usp_38_diff_out_18_28_403 (protein)
chain: MQEEVEKKIKEAEKKTDELIDKYTEAATAGFLKYAEDPSATELVEAVRAAADALGAAAQAVNEMKRNKDDPEKVEELLKKFEEAYKKAEEALKEIERLIA
For B6, the “median log2 fold change” value is -0.0578.

B7: usp_38_diff_out_18_28_395 (protein)
chain: MEEERAKLEEELKKLEKELNELIDRATAAATAALTAHPDDADVWALVDALFDSLGAAAYHLREARELLREGGPLEEVKKELEKAKEHLKEAKALLAELEA
As for B7, the “median log2 fold change” value was -0.179.

B8: usp_38_diff_out_18_28_387 (protein)
chain: MEKEREELKKELEELRKRLDELIDRATEEATRALTAHPDDEEVWELIDRLFDTLGEAAAALNRARELLRAGGPLEEVKKELEKARKALEEAERLLEELEA
As to B8, the “median log2 fold change” value was -0.291.

B9: usp_38_diff_out_18_28_388 (protein)
chain: SEEEREELRERLEELEKRLDALIDEATAVATAALTAHPDSAEVQALVAELFDALGAAAAALRRARELLRRGGPLEEVREALEEAERHLEEAERLLAELRA
As for B9, the “median log2 fold change” value was determined as 0.11.

B10: usp_38_diff_out_18_28_399 (protein)
chain: EEEERRRLEEELRRLEEELDELIDEAVEAATKALTAHPGDEAVEALVRELFDHLGAAAAALREARELLRAGGDPEEVRRLLEEAREHLEKAREALKELKA
Consider B10, for which the “median log2 fold change” value was -0.117.

B11: usp_38_diff_out_18_28_409 (protein)
chain: AKEEIEKKIEEAEKELDELIDEYVKISTEAFLKYHEDPSSKELLEAVNELADELGKAAQAVNEMRKNRDDKEAVEKQLKVFEEHKKKAEELLKKIKELIK
As to B11, the “median log2 fold change” value was -0.273.

B12: usp_38_diff_out_18_28_389 (protein)
chain: AAAARAALEAELAALRAELDALIDEATELATRKLEEHPDDEEVWELVDRLFDALGRAAAHLEEARRLLREGGDLAAVQAELDAARAALAEAKRLLEELKA
Take B12: the “median log2 fold change” value was -0.314.

B13: usp_38_diff_out_18_28_391 (protein)
chain: SSAERERLERELERLERELDELIDEATAVATEKLEEHPDDEEVWRLIDELFDALGRAARALSEARRLLREGGPPEEVERALEEARRHLERARELLEELKE
As to B13, the “median log2 fold change” value is -0.315.

B14: usp_38_diff_out_18_28_385 (protein)
chain: MEEERKKLEEELEKLKKELDKLIDEAVELATAALEAHPDDEAVWALVDALFDALGAAAAALNRARELLKAGGDPEEVKKELDKARAALKEAKALLAELKA
For B14, the “median log2 fold change” value is -0.282.

B15: usp_38_diff_out_18_28_383 (protein)
chain: AEAERAELEKRLEELEKELNELIDEATEAATEKLEAEPDSEEVWELVDELFDELGKAAAKLREARELLRAGAPAEEVQKALEEAEEHLKRAKELLEELKE
As for B15, the “median log2 fold change” value was -0.0589.

B16: usp_38_diff_out_18_28_407 (protein)
chain: MEEEIKEKIEEAKKRLDELIDRYVEIATKAFLKYHENPESKELLEKVRKLADELGKAAQAVNLMRENKDNEEKVEEELEKFEKHYEEAEKLLEEIEKLIK
For the molecule B16, the “median log2 fold change” value is -0.152.

B17: usp_38_diff_out_18_28_386 (protein)
chain: EEERRRELERELRELERRLDELIDEAVAAATEALEAHPDDEEVWALVDELFDTLGRAAAALREARELLRAGGPLEEVERALREAREALERAERLLAELKA
B17: the “median log2 fold change” value is -0.0533.

B18: usp_38_diff_out_18_28_384 (protein)
chain: DAAERAALEKELEELRKRLDELIDRAVEAATAALEAHPDDEAVWALVDALFDTLGAAAAALNEARALLKAGGDPAEVKAALEEARKALAEAERLLAELEA
As to B18, the “median log2 fold change” value was 0.0029.

B19: usp_38_diff_out_18_28_412 (protein)
chain: SAAAVQATIDQMKADLDALIDEANEVSEKAFLKYGEDPSSTELLAAVNELWDHLGAAAQAVNDARRNRDNEAAVAAKAAEFKKHADKAKEKIAEIKKLIA
As for B19, the “median log2 fold change” value was -0.188.

B20: usp_38_diff_out_18_28_401 (protein)
chain: MEEEIEKKIKEAKEKTDEMIDEYVELGEQAFLKYHEDPSSEHLLELLNEAADALGKAAKAVNLMRENKDDPEKVEKELEKFKKYSEKAEKLFEEIKKELE
B20: the “median log2 fold change” value is -0.818.

B21: usp_38_diff_out_18_28_381 (protein)
chain: AEARRAELERRLEELLRELNELIDEATKLATEKLTEHPDDEEVWELVDRLFDELGRAAAHLREARELLRAGAPAEEVEKELREAEEHLKRAKELLKELEA
As to B21, the “median log2 fold change” value was -0.371.

B22: usp_38_diff_out_18_28_410 (protein)
chain: KKEEIEKKIEEAEEELDKLIDEYVEVATEAFLKYHEDPSSEELLEKVRELADELGKAAKAVNEMRENKDNEEKVEEELEKFKKHKEEAEKLLKEVKELIK
Regarding B22, the “median log2 fold change” value is -0.357.

B23: usp_38_diff_out_18_28_405 (protein)
chain: MQEEIEKKIEEAEKRTNELIDKYTEAATRAFEAYAEDPSKTELVKAINEASDALGKAAQAVNEMKRNKDDPEKVEKELKKFEEAYKKAEEAIAKIEELIA
For B23, the “median log2 fold change” value turned out to be 0.0557.

B24: usp_38_diff_out_18_28_396 (protein)
chain: AEAERAALEKRLAELQKRLDALITEATAAATAALEAHPDDAAVWALVAQLFDALGAAAAALQRARELLRAGGPLEEVQAALDEAEAHLAQAEALLAELKA
In the case of B24, the “median log2 fold change” value was -0.054.

B25: usp_38_diff_out_18_28_380 (protein)
chain: AEEERRRLEEELEALKAELDALITEATALATAKLEAHPDDAEVWALVDALFDALGAAAAALERARELLRAGAPPEEVRAALAEARAHIAEARALMAQLAA
With B25, the “median log2 fold change” value is -0.0972.

B26: usp_38_diff_out_18_28_392 (protein)
chain: MEEERERLERELEELRRRLDELIDEATAVATAKLEEHPDDEEVWALIDELFDALGAAAQALREARELLREGGDPEEVRRKLEEARRALEEAERLLAELKA
Consider B26, for which the “median log2 fold change” value was -0.26.

B27: usp_38_diff_out_18_28_397 (protein)
chain: EEERREELERRLEELERELDALIREATEAATAALEAHPDSAEVWALVDALFDALGAAAAHLRRARELLREGGPLEEVERELEKAEAHLAEARALLAELKA
As to B27, the “median log2 fold change” value is -0.194.

B28: usp_38_diff_out_18_28_400 (protein)
chain: MQEEIQKIIEENEKKTNELIDKYTELGEKAFLAYHEDPSNEELLEKLDELADALGKAAKKVNEMRENKNDPEKVKEYSKEFEEYYKKAEALMKEIEKLLA
Take B28: the “median log2 fold change” value was -1.05.

B29: usp_38_diff_out_18_28_402 (protein)
chain: MEEEIEKKIEEAEKRTDELIDEYVELGEKAFLKYHEDPSSEELLEKLDKLADELGKAAQAVNLMRENRDDPEKVEKEYAEFEKYYEKAKKLLEEIKKLLE
Consider B29, for which the “median log2 fold change” value amounted to 0.282.

B30: usp_38_diff_out_18_28_382 (protein)
chain: AAAEREKLEAELKKLEAELNKLIDEATELATKKLTEHPDDEEVWKLVDELFDALGKAAAALNRARELLRAGGPAEEVKKALEEAEKYMKEAKKLMEELKK
As to B30, the “median log2 fold change” value stood at 0.595.

B31: usp_38_diff_out_18_28_394 (protein)
chain: SAAERAALEAELAALEAELDALIDEATKAATEALTANPDSEEVWALVDALFDALGAAAAALRRARELLRAGGPLAEVQAALDEARKHLAEAKKLLKELKA
For B31, the “median log2 fold change” value was -0.118.

B32: usp_38_diff_out_18_28_390 (protein)
chain: EEEERERLERRLRELERELDALIDEATAAITEALTAHPDDEEVWALVDALLDSLGRAAAALNEARRLLAEGGPLEEVERALEEAERHLREAKALLAELKA
For B32, the “median log2 fold change” value amounted to 0.124.
